Drawing on PubChem BioAssay, this text covers growth inhibition, inhibition and outcome for 18 compounds.

Assay [1] can be described thus: antimalarial activity against Dd2 strain (AID 2302;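 active = growth inhibition above 50% at the single 2 µM test dose, taken to imply half-maximal potency below 2 µM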;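 also: 0% = DMSO untreated growth and 100% = chloroquine plus artemisinin killed control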). As to conditions: P. falciparum Dd2 in RBCs, LDH growth readout, 72 h; at 2 µM; stronger effect = higher value.
A short description of assay [2]: HepG2 cytotoxicity, primary screen, cytotoxicity control for P. falciparum antimalarial project, cell-based, ATP luminescence (AID 2303;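 active = inhibition above 50%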;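 also: 0% = DMSO wells and 100% = digitonin-killed cells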). As to conditions: HepG2 viability, 24-48 h, at 10 µM, stronger effect = higher value.
In assay [3] the target is L-lactate dehydrogenase (Plasmodium falciparum (isolate CDC / Honduras)) (UniProt Q27743). As to the kind of experiment: PfLDH activity inhibition – cell lysate, 3D7 strain, counter-screen for P. falciparum growth inhibition project (AID 2304).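 Also: 0% = vehicle and 100% = reference inhibitor.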 The note with it: P. falciparum 3D7 crude extract, LDH APAD/NBT absorbance; at 2 µM; stronger effect = higher value. (In general: The purpose of a counterscreen is to sort out artefacts and off-target activity.)

A short description of assay [4]: inhibition of 3D7 malaria parasite growth – strain 3D7 (AID 2306).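 Also: 0% = DMSO wells and 100% = chloroquine plus artemisinin control wells.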 The note with it: P. falciparum 3D7 erythrocytic growth, LDH absorbance, 72 h; at 2 µM; stronger effect = higher value.
Assay [5] addresses Calcium-dependent protein kinase 1 (Plasmodium falciparum (isolate 3D7)) (UniProt P62344). In words: PfCDPK1 kinase inhibitors, biochemical, TCAMS library (AID 1159585; cut-off not given, nearly all actives have IC50 up to about 0.98 µM;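 also: inhibitors leave more ATP so luminescence rises with inhibition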). The note with it: recombinant PfCDPK1, Kinase-Glo ATP depletion luminescence.
Assay [6] concerns the target Plasmodium falciparum protein kinase 6 (PK6, PF3D7_1337100) (UniProt Q8IDW1). As to the kind of experiment: PfPK6 kinase inhibitors, biochemical, TCAMS library (AID 1159586). The note with it: recombinant PfPK6, Kinase-Glo ATP depletion luminescence. For orientation: In Kinase-Glo more light means more ATP remaining.
Assay [7] concerns the target Protein kinase 7 (PK7), Plasmodium falciparum 3D7 (PF3D7_0213400) (UniProt Q7YTF7). In words: inhibition of Plasmodium PK7 catalytic activity – biochemical, TCAMS antimalarial set, Kinase-Glo luminescence (AID 1159587). The note with it: recombinant PfPK7, Kinase-Glo ATP depletion luminescence.
The target in assay [8] is Calcium-dependent protein kinase 4 (Plasmodium falciparum (isolate 3D7)) (UniProt Q8IBS5). In words: PfCDPK4 kinase inhibitors, biochemical, TCAMS library (AID 1159588; cut-off not given, nearly all actives have IC50 up to about 0.91 µM). As to conditions: recombinant PfCDPK4, Kinase-Glo ATP depletion luminescence.

Molecules are shown by their SMILES. A number with no mark means an inactive call. For part of these data: Results with a measured potency or affinity are listed apart. Activity calls are given as the source filed them. Unless noted, no rule for the calls is given here.

Sequence of Protein kinase 7 (PK7), Plasmodium falciparum 3D7 (PF3D7_0213400) (Q7YTF7 1-343): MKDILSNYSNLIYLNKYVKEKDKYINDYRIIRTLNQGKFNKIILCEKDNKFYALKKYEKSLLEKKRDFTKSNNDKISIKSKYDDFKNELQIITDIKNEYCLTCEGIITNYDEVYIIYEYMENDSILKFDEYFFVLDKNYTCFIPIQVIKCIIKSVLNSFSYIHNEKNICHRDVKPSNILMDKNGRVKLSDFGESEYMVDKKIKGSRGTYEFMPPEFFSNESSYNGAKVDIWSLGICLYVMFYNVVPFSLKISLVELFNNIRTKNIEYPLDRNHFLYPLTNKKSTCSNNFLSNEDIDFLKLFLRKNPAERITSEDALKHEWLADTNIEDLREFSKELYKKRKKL
Sequence of L-lactate dehydrogenase (Plasmodium falciparum (isolate CDC / Honduras)) (Q27743 whole entry, looked up): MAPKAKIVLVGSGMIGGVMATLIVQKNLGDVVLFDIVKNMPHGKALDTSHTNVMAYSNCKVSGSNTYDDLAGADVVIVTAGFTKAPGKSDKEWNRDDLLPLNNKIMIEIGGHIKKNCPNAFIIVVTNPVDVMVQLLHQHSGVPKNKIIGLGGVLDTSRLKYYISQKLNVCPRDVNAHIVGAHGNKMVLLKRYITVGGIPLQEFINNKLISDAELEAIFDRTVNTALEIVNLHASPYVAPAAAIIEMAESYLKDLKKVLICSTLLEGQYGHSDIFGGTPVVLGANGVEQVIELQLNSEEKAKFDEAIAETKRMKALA
Sequence of Plasmodium falciparum protein kinase 6 (PK6, PF3D7_1337100) (Q8IDW1 1-305): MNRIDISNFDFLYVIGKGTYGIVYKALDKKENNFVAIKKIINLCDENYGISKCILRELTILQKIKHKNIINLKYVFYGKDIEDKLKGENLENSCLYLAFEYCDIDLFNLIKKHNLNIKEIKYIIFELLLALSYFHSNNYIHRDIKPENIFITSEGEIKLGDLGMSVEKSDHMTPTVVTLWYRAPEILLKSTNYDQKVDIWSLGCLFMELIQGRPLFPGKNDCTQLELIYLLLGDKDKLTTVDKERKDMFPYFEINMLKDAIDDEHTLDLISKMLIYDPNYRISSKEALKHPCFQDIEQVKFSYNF
Sequence of Calcium-dependent protein kinase 4 (Plasmodium falciparum (isolate 3D7)) (Q8IBS5 whole entry, looked up): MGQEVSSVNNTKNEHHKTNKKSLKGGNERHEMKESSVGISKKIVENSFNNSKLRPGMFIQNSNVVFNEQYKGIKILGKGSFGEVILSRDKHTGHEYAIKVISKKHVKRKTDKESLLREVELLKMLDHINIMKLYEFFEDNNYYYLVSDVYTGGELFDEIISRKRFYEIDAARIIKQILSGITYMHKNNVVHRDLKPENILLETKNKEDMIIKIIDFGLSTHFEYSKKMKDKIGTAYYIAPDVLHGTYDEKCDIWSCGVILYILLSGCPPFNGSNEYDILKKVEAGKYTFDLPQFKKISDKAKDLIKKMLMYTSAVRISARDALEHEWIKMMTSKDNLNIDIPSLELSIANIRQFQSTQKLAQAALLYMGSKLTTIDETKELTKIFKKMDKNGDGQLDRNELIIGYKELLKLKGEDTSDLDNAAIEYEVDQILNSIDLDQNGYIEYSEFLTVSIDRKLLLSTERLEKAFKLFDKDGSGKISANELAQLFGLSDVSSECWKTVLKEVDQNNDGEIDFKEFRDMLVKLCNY
Sequence of Calcium-dependent protein kinase 1 (Plasmodium falciparum (isolate 3D7)) (P62344 whole entry, looked up): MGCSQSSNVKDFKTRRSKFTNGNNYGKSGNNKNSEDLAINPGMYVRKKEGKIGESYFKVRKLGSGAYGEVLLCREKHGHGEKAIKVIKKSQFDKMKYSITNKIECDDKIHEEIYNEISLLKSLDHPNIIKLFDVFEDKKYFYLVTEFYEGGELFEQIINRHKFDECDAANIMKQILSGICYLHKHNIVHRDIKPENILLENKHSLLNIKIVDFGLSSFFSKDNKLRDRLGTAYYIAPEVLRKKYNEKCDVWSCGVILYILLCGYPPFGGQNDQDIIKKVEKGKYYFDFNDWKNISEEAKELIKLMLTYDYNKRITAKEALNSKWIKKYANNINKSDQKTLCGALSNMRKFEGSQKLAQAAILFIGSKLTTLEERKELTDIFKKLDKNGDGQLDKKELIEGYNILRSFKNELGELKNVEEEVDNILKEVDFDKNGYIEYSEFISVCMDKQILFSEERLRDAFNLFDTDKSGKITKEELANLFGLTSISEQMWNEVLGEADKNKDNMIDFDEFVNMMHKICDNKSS

As to `O=C(Nc1ccc(-c2ccc(CN3CCNCC3)cc2)cc1)c1cccc(Cl)c1`, the results for the growth inhibition in assay [1] and in assay [4] were 16% and 91% (active), respectively. In addition, the inhibition is 58% (active) in assay [2] and 2% in assay [3]. For the same compound, the result in assay [5], in assay [6], in assay [7] and in assay [8] was inactive.

For `Cc1ccc(-c2nc3cc(NC(=O)c4ccc([N+](=O)[O-])o4)ccc3o2)cc1Cl`, the figures for the growth inhibition in assay [1] and in assay [4] were 97% (active) and 102% (active), respectively. Also, the inhibition is 24% in assay [2] and -3% in assay [3]. The outcome in assay [5], in assay [6], in assay [7] and in assay [8] was inactive.

Regarding `O=C(COc1cnc2ccccc2n1)Nc1ccccc1Sc1ccc(Cl)cc1`, the growth inhibition in assay [1] and in assay [4] was 100% (active) throughout. Also, the inhibition in assay [2] and in assay [3] was 6% throughout. In addition, the result in assay [5], in assay [6], in assay [7] and in assay [8] was inactive.

As for `Cc1[nH]c(C)c(-c2ccc(/C=C/c3ccccn3)cc2)c(=O)c1Cl`, the growth inhibition in assay [1] was 96% (active); in assay [4], 97% (active). Besides, the inhibition was -9% in assay [2] and -2% in assay [3]. In addition, the result in assay [5], in assay [6], in assay [7] and in assay [8] was inactive.

In the case of `COc1ccc(-c2csc(N(CCCN(C)C)C(=O)c3cc4c(C)nn(-c5ccccc5)c4s3)n2)cc1`, the results for the growth inhibition in assay [1] and in assay [4] were 16% and 102% (active), respectively. Also, the inhibition in assay [2] is 100% (active); in assay [3], -2%. In addition, the outcome in assay [5], in assay [6], in assay [7] and in assay [8] was inactive.

In the case of `c1ccc(Oc2ccc(Nc3nc(NCCc4cnc[nH]4)nc(NC4CCCC4)n3)cc2)cc1`, the growth inhibition in assay [1] is 23%; in assay [4], 97% (active). The inhibition in assay [2] was -5%; in assay [3], 6%. Besides, the outcome in assay [5], in assay [6], in assay [7] and in assay [8] was inactive.

On to `C#CC(C)(CO)N1CCCC1` (centres undefined), for which the growth inhibition in assay [1] was 1%; in assay [4], 95% (active). Also, the results for the inhibition in assay [2] and in assay [3] were 10% and -4%, respectively. The result in assay [5], in assay [6], in assay [7] and in assay [8] was inactive.

For `Cc1ccc(C(=O)NCC2CCN(c3ccc(C(F)(F)F)cc3NC(=O)c3ccco3)CC2)cn1`, the growth inhibition is 73% (active) in assay [1] and 91% (active) in assay [4]. In addition, the values for the inhibition in assay [2] and in assay [3] were 9% and 0%, respectively. Moreover, the outcome in assay [5], in assay [6], in assay [7] and in assay [8] was inactive.

For `CCC(C)NS(=O)(=O)c1ccc2nc(Nc3ccc(C)c(Cl)c3)n(C(C)C(C)C)c2c1` (centres undefined), the growth inhibition in assay [1] and in assay [4] was 98% (active) each time. Also, the values for the inhibition in assay [2] and in assay [3] were 22% and 1%, respectively. Besides, the result in assay [5], in assay [6], in assay [7] and in assay [8] was inactive.

On to `c1cc(-c2nc3ccccc3[nH]2)nc(-c2nc3ccccc3[nH]2)c1`, for which the results for the growth inhibition in assay [1] and in assay [4] were 24% and 87% (active), respectively. Moreover, the inhibition in assay [2] is 7%; in assay [3], 0%. Further, the outcome in assay [5], in assay [6], in assay [7] and in assay [8] was inactive.

For `Clc1ncnc2ncn(Cc3cccc(Br)c3)c12`, the growth inhibition in assay [1] was 56% (active); in assay [4], 91% (active). Also, the inhibition was -5% in assay [2] and 3% in assay [3]. Besides, the result in assay [5], in assay [6], in assay [7] and in assay [8] was inactive.

On to `CC1(C)N=C(N)N=C(N)N1OCC1COc2ccccc2O1` (centres undefined), for which the growth inhibition in assay [1] is 66% (active); in assay [4] it was 96% (active). The inhibition in assay [2] was 56% (active); in assay [3], -1%. In addition, the outcome in assay [5], in assay [6], in assay [7] and in assay [8] was inactive.

For `COc1cc(F)c2ncc(Cl)c([C@@H](O)CN3CCC(NCc4ccc5c(n4)NC(=O)CO5)CC3)c2c1`, the growth inhibition is 100% (active) in assay [1] and 101% (active) in assay [4]. In addition, the inhibition in assay [2] was 12%; in assay [3], 1%. The result in assay [5], in assay [6], in assay [7] and in assay [8] was inactive.

Regarding `Cc1c(-c2cccc(C(C)(C)NCCCN3CCCCC3)c2)cnc(N)c1C`, the growth inhibition in assay [1] is 2%; in assay [4], 95% (active). The inhibition in assay [2] was 5%; in assay [3], -1%. Also, the result in assay [5], in assay [6], in assay [7] and in assay [8] was inactive.

Turning to `O=[N+]([O-])c1cccc(NC(=S)N2CCCN(Cc3ccc(F)cc3F)CC2)c1`, the growth inhibition in assay [1] was 98% (active); in assay [4], 99% (active). The inhibition was 5% in assay [2] and -1% in assay [3]. The result in assay [5], in assay [6], in assay [7] and in assay [8] was inactive.

On to `COc1ccc2nccc([C@@H](O)CN3CCC(NC(=O)/C=C/c4cc(F)cc(NC(C)=O)c4)CC3)c2c1`, for which the growth inhibition in assay [1] is 49%; in assay [4], 97% (active). In addition, the inhibition in assay [2] is 7%; in assay [3] it was 5%. Moreover, the outcome in assay [5], in assay [6], in assay [7] and in assay [8] was inactive.

As to `Clc1ccc(-c2cnc3ccc(NCc4ccncc4)nn23)cc1`, the growth inhibition in assay [1] and in assay [4] was 98% (active) in each case. The inhibition is 25% in assay [2] and 2% in assay [3]. In addition, the outcome in assay [5], in assay [6], in assay [7] and in assay [8] was inactive.

As for `COc1cc2nc(NCc3nc4ccccc4[nH]3)nc(N)c2cc1OC`, the values for the growth inhibition in assay [1] and in assay [4] were 10% and 97% (active), respectively. Further, the inhibition was 3% in assay [2] and -2% in assay [3]. Further, the outcome in assay [5], in assay [6], in assay [7] and in assay [8] was inactive.

One may read the inhibition as the change of the read-out against control, counted positive when it falls.
